# Compound activity deposited in PubChem by Broad Institute.
# Rows were chosen to be rich in hits. Some 3.2% of all compounds tested hit in one or more screens of this group.
# CaV13 ICDI inh: Disruptors of the CACNA1D IQ motif to Ca2+-dependent inactivation inhibitor domain association, primary screening, Förster resonance energy transfer in intact living …; HEK cells, CFP/YFP FRET ICDI-IQ, plate reader, 10 min; percent FRET-ratio fall versus neutral wells; inhibition, % at 12.3 µM; hit rate 0.098% among 340,000; AID 743397;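 active = mean replicate inhibition of at least 30% and at least 1% of replicates passing that level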;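 note: 0% = median of the neutral control wells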
# INS-1E GSIS act: primary screen for activators of insulin secretion dependent on glucose, INS-1E cells, GLuc reporter luminescence; INS-1E GLuc reporter insulin secretion, 2-3 h; hit rate 0.61% among 370,000; activation, % at 16.6 µM;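 active = lowest replicate activation of at least 40%, so every replicate reaches that level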;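 note: 0% = median of neutral control wells and 100% = median of IBMX positive control wells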
# PGC1a acetyl inh: PGC1a acetylation modulation, inhibitor mode | U2OS PGC1a acetylation, AlphaScreen anti-acetyl-lysine; with virally co-expressed GCN5 acetyltransferase | inhibition, % at 15.6 µM | hit rate 0.17% among 350,000;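 active = every replicate shows inhibition of at least 40%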;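 note: 0% = neutral control wells and 100% = positive control wells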
# DENV2 CPE rescue: inhibitors of DENV2 cytopathic effect; DENV2-infected cells, cytopathic effect rescue, plate reader; CPE inhibition, % at 9.99 µM; hit rate 1.7% among 350,000; in the data active = CPE inhibition above about 20%, passing the limit was not always enough; tested in BHK-21 cells;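 note: 0% = median of neutral control wells and 100% = median of positive control wells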
# ERAP1 inh: ERAP1 (human) enzyme inhibition. inhibition, % at 10.7 µM. hit rate 0.15% among 340,000. recombinant ERAP1, Leu-AMC fluorescence, 60 min;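 active = mean replicate inhibition of at least 30%, or all replicates individually reaching that 30% level; inactive = mean below 30% and not every replicate reaching it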;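 note: 0% = neutral control wells and 100% = L-leucinethiol positive control wells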
# Ecoli rRNA inh: selective bacterial rRNA inhibition in E. coli | E. coli WT GFP vs humanized-ribosome RFP mutants, fluorescence, 24 h; hits give low values; DMSO median 0, no signal -100 | GFP signal change (wild-type ribosome), % (concentration not given with the values) | hit rate 1.6% among 350,000;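 active = significant combined selectivity score with lowered wild-type GFP, culture density cut under 30%, mutant RFP and density less affected; inactive = any of these conditions unmet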
# Active calls of the source: *; ? = inconclusive; . = no result given; ! = repeats disagree.
SMILES,CaV13 ICDI inh,INS-1E GSIS act,PGC1a acetyl inh,DENV2 CPE rescue,ERAP1 inh,Ecoli rRNA inh
C[C@@H]1CN([C@@H](C)CO)C(=O)c2cc(C#Cc3ccccc3)cnc2O[C@H]1CN(C)CC1CCOCC1,.,3,-3,4,0,5
CC(C)Cn1c(N)c(C(=O)COC(=O)/C=C/c2cccs2)c(=O)n(C)c1=O,-16,-47,10,0,.,-23*
COc1cccc(Nc2nc(C(N)CO)cs2)n1 (stereo not drawn),-6,41*,7,6,1,6
CCOC(=O)C1CCCN(c2c(N3CCOCC3)c(=O)c2=O)C1 (stereo not drawn),-7,13,-3,46*,5,15
COc1ccc(N2C(=O)CC(Sc3nc(C)cc(C)c3C#N)C2=O)cc1 (stereo not drawn),-4,63*,0,.,.,.
C[C@H]1CN([C@@H](C)CO)S(=O)(=O)c2ccc(-c3cccc(C(=O)N(C)C)c3)cc2O[C@@H]1CN(C)C(=O)Cc1ccccn1,.,-5,0,-8,0,-3
Cc1ccccc1S(=O)(=O)N1CC(=O)N2[C@H](C1)[C@@H](c1ccc(C#Cc3ccccc3)cc1)[C@@H]2CO,.,-9,4,2,0,6
O=C(NCc1ccco1)c1ccc(Cl)c(S(=O)(=O)Nc2ccccc2)c1,-5,-25,2,-1,4,-12
Cn1c(CO)cnc1SCC(=O)c1ccc(F)cc1,-5,-15,-2,1,3,-5
Cc1ccnc(NC(=O)Nc2ccc(Br)cc2Cl)c1,-4,133*,.,.,.,.
CCOC(=O)CNC(=O)N(C)[C@H]1C[C@H]2c3[nH]c4ccccc4c3CCN2C(=O)[C@H]1[C@H](C)O,-6,2,-11,24*,-98,-1
COc1ccc(S(=O)(=O)Nc2ccc3c(c2)C(=O)N([C@H](C)CO)C[C@@H](C)[C@@H](CN(C)Cc2ccc4c(c2)OCO4)OCCCC[C@@H](C)O3)cc1,.,-19,-27,21*,-1,7
CN1CCN(/N=C/c2ccc(OCc3ccccc3)cc2)CC1,-4,4,?,23*,6,7
COCC(=O)N1CC2(CN(Cc3nccs3)C2)c2c(n(C)c3cc(OC)ccc23)[C@@H]1CO,.,71,6,15,.,0
CC1=C(/C=C/C(C)=N\NC(=O)c2ccncc2)C(C)(C)CCC1,-4,-2,.,3,-7,8
CCCCN1C(N)=NC[C@@H]1C(C)O (stereo partly drawn),-11,20,.,23*,.,9
C=C1[C@@H](O)[C@H](Cc2ccccc2)N(Cc2ccccc2Br)S1(=O)=O,-8,14,.,3,-3,-23*
C[C@H](CO)N1C[C@H](C)[C@@H](CN(C)Cc2ccc3c(c2)OCO3)Oc2ccc(NC(=O)Cc3cn(C)c4ccccc34)cc2CC1=O,.,-34,-26,-7,0,4
CC/C=C/C(=O)N1CC2(CC(c3cccc(NC(=O)COc4ccc(Cl)cc4)c3)=NO2)C[C@H]1C(N)=O (stereo partly drawn),-4,-15,.,22*,-3,-9
CN1[C@@H]2Cn3c(ccc(C4=CCCC4)c3=O)[C@H]1[C@@H](C(=O)N1CCCCC1)[C@@H]2CO,.,8,.,110*,1,4
COc1nc(-c2ccccc2)ccc1-c1noc(-c2cccnc2)n1,-8,71*,-17,.,.,.
COc1ccccc1NC(=O)COc1ccc2ccccc2c1,.,-2,.,-12,1,-31*
CN1C[C@H](O)COC[C@@H]2O[C@@H](CC(=O)NC3CCC3)CC[C@H]21,.,5,2,16,-1,0
O=C(C[C@@H]1C[C@H]2c3cc(NC(=O)NC4CCCC4)ccc3O[C@H]2[C@@H](CO)O1)NCc1cccnc1,.,1,-6,?,3,2
COC(=O)c1cc2oc3ccccc3c2n1CC(=O)N1CCCc2ccccc21,-4,.,.,.,.,.
Cc1noc(C)c1NC(=O)N(C)C[C@@H]1OCCCC[C@H](C)Oc2ccc(NC(=O)NC3CCCCC3)cc2C(=O)N([C@@H](C)CO)C[C@@H]1C,.,-1,6,23*,-7,3
CCS(=O)(=O)N1CCCCN2[C@H](C1)[C@@H](c1ccc(C#Cc3ccccn3)cc1)[C@@H]2CO,.,-2,0,?,-1,-1
O=C(CN1C2CCCC1CC(NC(=O)c1ccco1)C2)Nc1ccccc1C(F)(F)F (stereo not drawn),-4,.,-11,.,.,.
CCCN1[C@@H]2c3ccc(-c4cccc(F)c4)c(=O)n3C[C@H]1[C@H](CO)[C@H]2C(=O)NCC,.,13,.,5,1,0
